Source: ChEMBL document CHEMBL3988442, “University of Dundee, Small-Polar-MMV Screening Library” (2021)
For some of these results: Potency and affinity values are given separately.

How the values were obtained:
Parameters in all cases: scale not given: direction of the effect not stated beside the values
[1] = target: Protein translocase subunit SecA (Escherichia coli (strain K12)) (UniProt P10408); experiment: Assay to Identify E. coli SecA ATPase Inhibitors; format: functional; conditions: 30 µM
Sequence of Protein translocase subunit SecA (Escherichia coli (strain K12)) (P10408 whole entry): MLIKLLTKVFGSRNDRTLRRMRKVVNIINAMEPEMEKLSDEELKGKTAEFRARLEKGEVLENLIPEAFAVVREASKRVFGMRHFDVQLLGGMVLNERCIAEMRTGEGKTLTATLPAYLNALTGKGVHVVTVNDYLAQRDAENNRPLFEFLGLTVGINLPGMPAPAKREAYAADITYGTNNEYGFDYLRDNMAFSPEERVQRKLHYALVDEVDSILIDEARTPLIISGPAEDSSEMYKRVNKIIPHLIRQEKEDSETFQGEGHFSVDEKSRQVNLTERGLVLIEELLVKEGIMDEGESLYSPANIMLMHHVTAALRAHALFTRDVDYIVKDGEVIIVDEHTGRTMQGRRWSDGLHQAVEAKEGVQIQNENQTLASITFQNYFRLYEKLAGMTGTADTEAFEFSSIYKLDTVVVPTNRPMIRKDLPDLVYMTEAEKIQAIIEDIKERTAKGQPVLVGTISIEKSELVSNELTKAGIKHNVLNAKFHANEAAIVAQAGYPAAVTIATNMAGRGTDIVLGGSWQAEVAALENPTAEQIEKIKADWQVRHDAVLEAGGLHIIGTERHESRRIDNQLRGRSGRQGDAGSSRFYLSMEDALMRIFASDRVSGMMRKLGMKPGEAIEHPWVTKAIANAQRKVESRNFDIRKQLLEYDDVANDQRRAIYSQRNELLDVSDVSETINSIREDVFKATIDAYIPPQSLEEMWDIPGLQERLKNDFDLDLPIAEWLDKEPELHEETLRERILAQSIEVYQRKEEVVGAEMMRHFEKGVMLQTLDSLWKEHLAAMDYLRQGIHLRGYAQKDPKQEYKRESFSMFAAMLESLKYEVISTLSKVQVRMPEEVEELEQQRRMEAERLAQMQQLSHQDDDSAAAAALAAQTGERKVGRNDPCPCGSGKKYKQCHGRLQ

[2] = target: T1, Ubiquitin-activating enzyme e1, putative (Leishmania donovani (strain BPK282A1)) (UniProt E9BSI1); experiment: Leishmania donovani Ubiquitin Activating Enzyme (LdE1); format: functional; conditions: 30 µM
T1 sequence (whole entry): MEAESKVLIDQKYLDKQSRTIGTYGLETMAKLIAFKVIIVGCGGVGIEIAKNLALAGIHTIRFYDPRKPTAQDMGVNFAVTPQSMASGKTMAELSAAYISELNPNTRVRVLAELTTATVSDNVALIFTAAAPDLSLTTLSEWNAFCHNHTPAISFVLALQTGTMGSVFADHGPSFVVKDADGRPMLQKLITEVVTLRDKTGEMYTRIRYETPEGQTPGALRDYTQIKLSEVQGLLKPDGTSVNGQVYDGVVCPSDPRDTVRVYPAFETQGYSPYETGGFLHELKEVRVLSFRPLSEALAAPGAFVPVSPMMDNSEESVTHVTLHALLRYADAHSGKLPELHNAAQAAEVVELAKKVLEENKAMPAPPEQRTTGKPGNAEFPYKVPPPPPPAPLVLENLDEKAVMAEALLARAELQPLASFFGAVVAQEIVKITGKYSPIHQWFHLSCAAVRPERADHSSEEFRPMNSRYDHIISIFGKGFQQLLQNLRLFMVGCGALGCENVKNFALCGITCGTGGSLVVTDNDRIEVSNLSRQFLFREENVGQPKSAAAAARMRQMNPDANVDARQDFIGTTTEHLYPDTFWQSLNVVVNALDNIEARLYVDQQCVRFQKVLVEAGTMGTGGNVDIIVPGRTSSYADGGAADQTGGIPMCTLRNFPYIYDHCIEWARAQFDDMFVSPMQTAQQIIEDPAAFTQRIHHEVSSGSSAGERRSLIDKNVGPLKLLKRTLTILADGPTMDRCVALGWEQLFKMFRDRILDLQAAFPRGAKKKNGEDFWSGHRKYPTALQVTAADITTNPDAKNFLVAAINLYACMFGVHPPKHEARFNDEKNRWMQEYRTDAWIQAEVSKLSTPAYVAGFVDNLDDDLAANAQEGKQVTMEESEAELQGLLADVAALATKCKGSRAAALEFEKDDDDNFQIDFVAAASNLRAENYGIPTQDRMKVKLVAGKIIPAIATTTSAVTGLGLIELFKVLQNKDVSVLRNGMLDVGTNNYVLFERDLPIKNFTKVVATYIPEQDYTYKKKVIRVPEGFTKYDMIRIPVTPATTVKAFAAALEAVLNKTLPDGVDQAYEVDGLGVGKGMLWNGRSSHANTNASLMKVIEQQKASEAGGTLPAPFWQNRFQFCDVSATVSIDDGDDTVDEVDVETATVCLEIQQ

[3] = target: AMP-activated protein kinase, AMPK (Homo sapiens) (UniProt P54646+O43741+P54619+Q9UGJ0+Q9Y478+Q13131+Q9UGI9); experiment: AMP-dependent Kinase enzyme assay. An in vitro enzyme assay that detects ADP turnover that is directly proportional to AMPK activity. This uses naive AMPK that is activated during the assay with MK-8722; format: functional; conditions: 30 µM
[4] = target: Sialic acid-binding Ig-like lectin 9 (Homo sapiens) (UniProt Q9Y336); experiment: Hs-Siglec9 ALPHAscreen SOP 20170721; conditions: 10 µM
Sequence of Sialic acid-binding Ig-like lectin 9 (Homo sapiens) (Q9Y336 whole entry): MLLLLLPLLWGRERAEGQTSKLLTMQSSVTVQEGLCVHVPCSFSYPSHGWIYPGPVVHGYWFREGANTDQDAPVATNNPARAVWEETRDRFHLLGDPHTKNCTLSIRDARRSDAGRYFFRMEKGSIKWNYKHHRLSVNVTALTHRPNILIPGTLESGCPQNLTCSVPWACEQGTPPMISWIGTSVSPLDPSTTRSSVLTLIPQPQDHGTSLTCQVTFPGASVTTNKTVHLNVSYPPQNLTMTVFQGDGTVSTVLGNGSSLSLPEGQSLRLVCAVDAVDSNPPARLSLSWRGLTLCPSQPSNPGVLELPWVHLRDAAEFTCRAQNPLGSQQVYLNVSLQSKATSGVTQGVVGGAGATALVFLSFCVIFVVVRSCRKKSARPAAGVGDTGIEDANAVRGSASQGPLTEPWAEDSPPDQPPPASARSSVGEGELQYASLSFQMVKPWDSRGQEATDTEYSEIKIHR

Trypanosoma cruzi = experiment: Trypanosoma cruzi phosphomannomutase and mannose-1-phosphate guanylyltransferase assay; format: functional; conditions: 10 µM
[5] = target: T2, Arginase-2, mitochondrial (Homo sapiens) (UniProt P78540); experiment: in vitro enzyme assay to detect the production of urea directly proportional to the activity of Arginase II; format: functional; conditions: 33.3 µM; also: in the data most compounds retested in dose-response had high values
T2 sequence (whole entry): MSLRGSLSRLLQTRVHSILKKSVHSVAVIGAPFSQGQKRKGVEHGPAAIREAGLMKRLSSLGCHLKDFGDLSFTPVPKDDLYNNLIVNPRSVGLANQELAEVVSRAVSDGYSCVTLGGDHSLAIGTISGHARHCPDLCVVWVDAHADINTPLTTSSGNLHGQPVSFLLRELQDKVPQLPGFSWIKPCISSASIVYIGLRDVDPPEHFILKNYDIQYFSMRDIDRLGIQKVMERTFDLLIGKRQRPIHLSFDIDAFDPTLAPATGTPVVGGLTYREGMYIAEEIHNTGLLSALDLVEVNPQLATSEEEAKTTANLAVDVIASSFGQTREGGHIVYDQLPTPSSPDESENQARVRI

[6] = target: T3, Proteasome subunit beta (Trypanosoma cruzi) (UniProt O96673); experiment: Trypanosoma cruzi proteasome chymotrypsin-like activity (TcProtChymo) assay.; also: in the data most compounds retested in dose-response had high values; format: functional; conditions: 9.37 µM
T3 sequence (whole entry): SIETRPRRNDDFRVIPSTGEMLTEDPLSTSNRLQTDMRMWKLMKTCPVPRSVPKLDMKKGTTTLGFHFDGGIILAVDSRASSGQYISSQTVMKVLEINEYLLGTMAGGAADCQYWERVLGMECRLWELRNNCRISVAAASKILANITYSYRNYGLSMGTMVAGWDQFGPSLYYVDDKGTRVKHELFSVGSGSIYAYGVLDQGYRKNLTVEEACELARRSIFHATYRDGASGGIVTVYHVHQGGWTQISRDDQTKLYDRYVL

Homo sapiens = organism: Homo sapiens; experiment: To identify inhibition of the IFN signalling (Jak-Stat) pathway via expression of an eGFP reporter gene under the control of an IFN-stimulated response element (ISRE) containing MxA promoter.; format: functional; conditions: 30 µM
[7] = target: T4, Tyrosyl-tRNA synthetase, putative (Trypanosoma cruzi (strain CL Brener)) (UniProt Q4DSP6); experiment: Trypanosoma cruzi tyrosyl tRNA synthetase (TcYRS) _High Tyrosine SOP; format: functional; conditions: 30 µM; also: in the data most compounds retested in dose-response had high values
T4 sequence (whole entry): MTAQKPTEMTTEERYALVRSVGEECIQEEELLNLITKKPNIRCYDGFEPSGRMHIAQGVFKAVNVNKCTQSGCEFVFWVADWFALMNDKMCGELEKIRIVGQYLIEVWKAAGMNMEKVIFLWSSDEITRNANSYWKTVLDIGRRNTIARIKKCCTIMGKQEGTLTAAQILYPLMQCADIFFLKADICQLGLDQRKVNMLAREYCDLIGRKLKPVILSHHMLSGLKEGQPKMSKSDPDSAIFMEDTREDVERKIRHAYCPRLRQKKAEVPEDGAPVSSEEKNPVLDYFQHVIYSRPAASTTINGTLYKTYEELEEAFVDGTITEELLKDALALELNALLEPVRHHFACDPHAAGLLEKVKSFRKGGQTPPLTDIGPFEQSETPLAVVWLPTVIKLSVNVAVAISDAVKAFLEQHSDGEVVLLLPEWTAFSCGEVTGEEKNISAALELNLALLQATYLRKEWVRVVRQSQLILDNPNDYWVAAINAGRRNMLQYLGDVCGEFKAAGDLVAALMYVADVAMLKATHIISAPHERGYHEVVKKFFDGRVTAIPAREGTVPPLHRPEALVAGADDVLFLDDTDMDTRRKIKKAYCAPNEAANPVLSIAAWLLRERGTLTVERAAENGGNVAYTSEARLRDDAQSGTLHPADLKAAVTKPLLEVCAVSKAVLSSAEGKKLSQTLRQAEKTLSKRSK

[8] = target: T4, Tyrosyl-tRNA synthetase, putative (Trypanosoma cruzi (strain CL Brener)); experiment: Trypanosoma cruzi tyrosyl tRNA synthetase (TcYRS) SOP; format: functional; conditions: 30 µM
[9] = target: Chromo domain-containing protein 1 (Saccharomyces cerevisiae (strain ATCC 204508 / S288c) (Baker's yeast)) (UniProt P32657); experiment: ScCHD-1 Enzyme Inhibition Assay; format: functional; conditions: 30 µM; also: in the data most compounds retested in dose-response had high values
Sequence of Chromo domain-containing protein 1 (Saccharomyces cerevisiae (strain ATCC 204508 / S288c) (Baker's yeast)) (P32657 whole entry, the tested form may be a part): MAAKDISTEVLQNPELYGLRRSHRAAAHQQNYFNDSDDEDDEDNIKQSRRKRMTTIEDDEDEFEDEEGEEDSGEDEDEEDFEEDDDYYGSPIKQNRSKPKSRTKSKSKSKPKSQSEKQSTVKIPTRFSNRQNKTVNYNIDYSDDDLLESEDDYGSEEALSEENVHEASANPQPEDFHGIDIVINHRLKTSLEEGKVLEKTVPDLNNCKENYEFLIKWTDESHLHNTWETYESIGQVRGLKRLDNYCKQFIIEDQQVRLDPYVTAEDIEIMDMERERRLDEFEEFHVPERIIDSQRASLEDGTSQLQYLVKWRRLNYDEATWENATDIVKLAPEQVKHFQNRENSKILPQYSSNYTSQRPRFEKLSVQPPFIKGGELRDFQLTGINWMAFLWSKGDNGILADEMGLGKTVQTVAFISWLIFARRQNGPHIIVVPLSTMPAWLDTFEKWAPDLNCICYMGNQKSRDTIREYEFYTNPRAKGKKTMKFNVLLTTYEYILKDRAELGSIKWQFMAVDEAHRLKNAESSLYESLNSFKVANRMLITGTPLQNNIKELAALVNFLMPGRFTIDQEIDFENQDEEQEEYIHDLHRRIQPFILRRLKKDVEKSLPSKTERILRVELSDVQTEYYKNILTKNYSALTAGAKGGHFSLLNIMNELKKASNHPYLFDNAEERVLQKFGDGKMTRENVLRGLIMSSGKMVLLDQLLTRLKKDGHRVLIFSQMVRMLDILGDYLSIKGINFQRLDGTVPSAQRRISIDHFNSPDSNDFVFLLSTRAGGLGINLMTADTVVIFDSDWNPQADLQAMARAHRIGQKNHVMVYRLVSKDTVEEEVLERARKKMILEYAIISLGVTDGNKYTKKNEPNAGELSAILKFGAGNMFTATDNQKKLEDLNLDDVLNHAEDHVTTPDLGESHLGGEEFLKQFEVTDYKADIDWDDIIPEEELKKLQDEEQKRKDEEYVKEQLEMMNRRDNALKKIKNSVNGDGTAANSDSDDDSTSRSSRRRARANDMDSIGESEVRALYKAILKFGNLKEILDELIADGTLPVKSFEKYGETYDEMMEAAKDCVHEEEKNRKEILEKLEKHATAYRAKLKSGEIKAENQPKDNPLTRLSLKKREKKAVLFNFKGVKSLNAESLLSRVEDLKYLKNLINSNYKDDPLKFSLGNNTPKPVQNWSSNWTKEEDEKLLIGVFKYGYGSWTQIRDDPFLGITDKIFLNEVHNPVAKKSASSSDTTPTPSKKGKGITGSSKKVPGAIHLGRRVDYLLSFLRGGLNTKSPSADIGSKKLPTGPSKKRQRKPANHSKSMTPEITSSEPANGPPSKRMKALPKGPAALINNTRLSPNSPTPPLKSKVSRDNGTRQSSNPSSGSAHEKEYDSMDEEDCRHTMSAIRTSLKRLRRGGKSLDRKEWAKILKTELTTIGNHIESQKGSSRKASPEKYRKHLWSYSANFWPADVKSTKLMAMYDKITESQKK

SMILES	Percent Effect [1] [%]	Percent Effect [2] [%]	Percent Effect [3] [%]	Percent Effect [4] [%]	Percent Effect (Trypanosoma cruzi) [%]	Percent Effect [5] [%]	Percent Effect [6] [%]	Percent Effect (Homo sapiens) [%]	Percent Effect [7] [%]	Percent Effect [8] [%]	Percent Effect [9] [%]
Cc1nccn1CCC1CCCCN1Cc1ccncc1 (stereo not given)	-5.73	8	-13	-0.0054	-2.63	0.521	13.8	25.9	2.73	13.6	-6.06
c1nc2c(c(-c3ccsc3)n1)CCN(Cc1ccoc1)CC2	-1.1	-5.41	14.1	-1.76	-2.15	-1.67	5.83	12.5	-6.93	-3.66	-0.614
CN(CC1(O)CCCCC1)C1CCCN(Cc2noc(C3CC3)n2)C1 (stereo not given)	-0.786	26.3	-8.18	-11.1	-3.46	-1.08	10.9	10.4	4.43	13.6	-3.04
CC(NCc1ccncc1)c1cc(F)ccc1N1CCN(C)CC1 (stereo not given)	-1.22	5.41	-10.4	21	6.16	15.6	5.58	-10.1	2.15	11.1	-9.91
CS(=O)(=O)N1CC[C@H]2O[C@H](C(=O)NCCc3ccncc3)CC[C@H]21	-7.37	0	5.86	-3.48	-2.51	-57.5	-1.03	15	2.08	-15	3.45
Cc1nc(C(=O)N2CCCC(c3cccc(-n4ccnc4)n3)C2)co1 (stereo not given)	-7.87	1.35	2.78	1.23	-5.34	-2.55	10.1	12.6	0	1.3	-6.74
O=C(c1cnccn1)N1CCN(Cc2csc(-c3ccccc3)n2)CC1	-3.77	-2.7	9.72	-0.413	-6.04	0.185	0.898	19.6	-4.95	-1.22	7.87
COc1ccc(CN2C[C@@H]3CCCO[C@@H]3[C@H](NS(C)(=O)=O)C2)cc1	0.295	13.3	-2.32	4.91	2.9	-48.2	5.13	-24.2	6.25	25	-6.84
c1ncn(CC2CCCCN2Cc2noc(C3CC3)n2)n1 (stereo not given)	-0.132	15.8	0.834	1.81	-1.69	-1.92	16.4	6.6	3.43	21.9	-12.9
O[C@H]1CCN(Cc2ccoc2)[C@H]1Cc1cccnc1	-6.91	0	3.99	-6.85	-1.16	-54.7	5.47	13.5	4.17	2.5	-9.55
CCc1csc(CCNC(=O)C2CC(=O)N(C(C)C)C2)n1 (stereo not given)	-2.98	15.6	-6.03	4.97	0.0983	-11	8.65	8.23	6.45	13.6	-1.5
CC(Cn1cccn1)NCc1nc(-c2cccc(Cl)c2)no1 (stereo not given)	-2.57	-2.63	1.2	3.09	4.76	0	5.33	11.7	3.45	11.1	2.72
Cc1cnn(CC2CCCCN2CCC(=O)Nc2cc(C)on2)c1 (stereo not given)	-4.7	3.8	-0.138	0.417	0.308	-1.07	11.7	-10.4	1.04	12.7	-13.7
CNC(=O)CC1CCN(Cc2nc(-c3ccc(SC)cc3)oc2C)CC1	-7	2.7	-0.898	2.66	-2.7	-0.952	11.7	13.2	7.94	0	-2.7
Cc1occc1C(=O)N1CCC2(CC1)NC(=O)CC2c1cnn(C)c1 (stereo not given)	-3.16	10.8	-0.0675	-1.75	1.86	7.33	9.41	-9.35	0	12.8	0.845
COCCN1C[C@@H]2CCCO[C@@H]2[C@H](NC(=O)c2cnccn2)C1	-1.67	8	1.63	1.69	-2.32	-45.3	3.59	-4.03	5.21	-12.5	-7.48
CCOCC1CN(Cc2ccoc2)Cc2ncn(CC3CC3)c21 (stereo not given)	-8.23	-2.7	0.834	4.02	-2.34	-0.833	10.1	3.58	4.95	-1.22	-0.436
O=C(Cc1cccc(F)c1)NCCNCc1ccco1	-9.13	2.6	7.05	-0.647	-3.37	-2.13	7.09	34.8	3.88	2.44	-7.92
Cc1csc(N2CCN(CC(=O)Nc3nncs3)CC2C)n1 (stereo not given)	-3.67	0	-9.26	8.6	-0.836	-3.88	5.92	9.1	3.96	-1.22	10.3
CO[C@H]1CN(Cc2cccc(C#N)c2)[C@@H]2COC[C@H]12	-3.41	8	-0.964	2.51	0.965	-48.9	7.52	-21.7	5.21	22.5	-5.96
